Legend:
Assay in all cases: log2 ratio of Biotin-Ahx-Ub-VS probe labelling (fragment/DMSO); higher = less target engagement (more negative = stronger competition), active = hit call of the paper (q ≤ 0.05, log2 ratio ≤ -1)
Details in all cases: compound concentration: 200 uM; treatment time: 3 h
USP42 = target: T1, USP42 (UniProt Q9H9J4)
T1 sequence (whole entry): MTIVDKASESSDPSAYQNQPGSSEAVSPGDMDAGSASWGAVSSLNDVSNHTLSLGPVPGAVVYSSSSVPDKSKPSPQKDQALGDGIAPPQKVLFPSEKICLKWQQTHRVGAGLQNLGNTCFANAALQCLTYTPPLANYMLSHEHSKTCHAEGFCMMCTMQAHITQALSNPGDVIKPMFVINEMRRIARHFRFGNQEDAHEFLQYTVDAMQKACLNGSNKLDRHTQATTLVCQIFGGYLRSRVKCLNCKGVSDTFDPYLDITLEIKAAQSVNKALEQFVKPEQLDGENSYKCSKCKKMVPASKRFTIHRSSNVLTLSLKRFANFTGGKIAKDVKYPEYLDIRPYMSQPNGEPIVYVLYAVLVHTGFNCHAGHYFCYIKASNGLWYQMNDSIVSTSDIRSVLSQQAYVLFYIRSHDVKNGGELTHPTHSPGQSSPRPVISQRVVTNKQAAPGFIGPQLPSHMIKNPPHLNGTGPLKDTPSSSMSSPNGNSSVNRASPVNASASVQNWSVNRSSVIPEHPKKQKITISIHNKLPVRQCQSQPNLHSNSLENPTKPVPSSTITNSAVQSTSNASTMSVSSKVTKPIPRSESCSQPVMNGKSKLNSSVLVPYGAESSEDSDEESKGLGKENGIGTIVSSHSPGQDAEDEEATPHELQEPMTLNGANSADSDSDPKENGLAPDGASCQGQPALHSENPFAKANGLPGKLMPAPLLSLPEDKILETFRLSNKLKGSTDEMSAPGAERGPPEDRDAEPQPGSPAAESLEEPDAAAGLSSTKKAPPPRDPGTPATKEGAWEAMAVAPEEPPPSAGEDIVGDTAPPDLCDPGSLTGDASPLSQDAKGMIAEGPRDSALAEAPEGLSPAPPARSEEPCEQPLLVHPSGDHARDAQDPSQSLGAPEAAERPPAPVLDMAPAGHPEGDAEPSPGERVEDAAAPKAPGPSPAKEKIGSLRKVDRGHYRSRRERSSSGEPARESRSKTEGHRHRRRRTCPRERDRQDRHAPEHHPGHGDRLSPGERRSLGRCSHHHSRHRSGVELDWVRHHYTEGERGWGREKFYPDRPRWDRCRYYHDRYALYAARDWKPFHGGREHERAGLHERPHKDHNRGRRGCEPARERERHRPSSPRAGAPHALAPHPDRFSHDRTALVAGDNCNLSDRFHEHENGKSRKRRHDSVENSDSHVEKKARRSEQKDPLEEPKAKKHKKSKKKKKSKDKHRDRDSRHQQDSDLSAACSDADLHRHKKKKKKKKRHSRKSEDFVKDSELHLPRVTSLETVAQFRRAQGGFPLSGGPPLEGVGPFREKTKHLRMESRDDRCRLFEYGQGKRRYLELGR
In short: (§1)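 Fragment (200 µM) or vehicle was incubated for 3 h with triplicate HEK293T lysate samples of 495 µg, which were then treated with Biotin-Ahx-Ub-VS at 0.5 µM final for 1 h. Labelled DUBs were enriched on NeutrAvidin, digested with LysC and trypsin, and analysed by diaPASEF LC-MS/MS. Values are average log2 fragment/vehicle ratios from an unpaired t-test on global-median-normalised Spectronaut label-free quantities, using proteins with ≥2 unique peptides.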

USP46 = USP46 (UniProt P62068)
USP46, sequence (P62068 whole entry): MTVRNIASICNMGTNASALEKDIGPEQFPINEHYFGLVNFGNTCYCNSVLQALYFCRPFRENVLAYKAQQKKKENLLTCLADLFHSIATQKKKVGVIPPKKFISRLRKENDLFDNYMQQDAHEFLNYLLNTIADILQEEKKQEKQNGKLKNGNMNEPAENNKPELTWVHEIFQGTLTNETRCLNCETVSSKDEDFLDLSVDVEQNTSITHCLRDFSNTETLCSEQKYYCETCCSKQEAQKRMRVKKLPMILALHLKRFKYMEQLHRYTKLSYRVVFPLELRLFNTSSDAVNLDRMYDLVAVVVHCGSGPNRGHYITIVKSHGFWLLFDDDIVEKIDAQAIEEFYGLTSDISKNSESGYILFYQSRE
In short: as §1

USP47 = target: T2, USP47 (UniProt Q96K76)
T2 sequence (whole entry): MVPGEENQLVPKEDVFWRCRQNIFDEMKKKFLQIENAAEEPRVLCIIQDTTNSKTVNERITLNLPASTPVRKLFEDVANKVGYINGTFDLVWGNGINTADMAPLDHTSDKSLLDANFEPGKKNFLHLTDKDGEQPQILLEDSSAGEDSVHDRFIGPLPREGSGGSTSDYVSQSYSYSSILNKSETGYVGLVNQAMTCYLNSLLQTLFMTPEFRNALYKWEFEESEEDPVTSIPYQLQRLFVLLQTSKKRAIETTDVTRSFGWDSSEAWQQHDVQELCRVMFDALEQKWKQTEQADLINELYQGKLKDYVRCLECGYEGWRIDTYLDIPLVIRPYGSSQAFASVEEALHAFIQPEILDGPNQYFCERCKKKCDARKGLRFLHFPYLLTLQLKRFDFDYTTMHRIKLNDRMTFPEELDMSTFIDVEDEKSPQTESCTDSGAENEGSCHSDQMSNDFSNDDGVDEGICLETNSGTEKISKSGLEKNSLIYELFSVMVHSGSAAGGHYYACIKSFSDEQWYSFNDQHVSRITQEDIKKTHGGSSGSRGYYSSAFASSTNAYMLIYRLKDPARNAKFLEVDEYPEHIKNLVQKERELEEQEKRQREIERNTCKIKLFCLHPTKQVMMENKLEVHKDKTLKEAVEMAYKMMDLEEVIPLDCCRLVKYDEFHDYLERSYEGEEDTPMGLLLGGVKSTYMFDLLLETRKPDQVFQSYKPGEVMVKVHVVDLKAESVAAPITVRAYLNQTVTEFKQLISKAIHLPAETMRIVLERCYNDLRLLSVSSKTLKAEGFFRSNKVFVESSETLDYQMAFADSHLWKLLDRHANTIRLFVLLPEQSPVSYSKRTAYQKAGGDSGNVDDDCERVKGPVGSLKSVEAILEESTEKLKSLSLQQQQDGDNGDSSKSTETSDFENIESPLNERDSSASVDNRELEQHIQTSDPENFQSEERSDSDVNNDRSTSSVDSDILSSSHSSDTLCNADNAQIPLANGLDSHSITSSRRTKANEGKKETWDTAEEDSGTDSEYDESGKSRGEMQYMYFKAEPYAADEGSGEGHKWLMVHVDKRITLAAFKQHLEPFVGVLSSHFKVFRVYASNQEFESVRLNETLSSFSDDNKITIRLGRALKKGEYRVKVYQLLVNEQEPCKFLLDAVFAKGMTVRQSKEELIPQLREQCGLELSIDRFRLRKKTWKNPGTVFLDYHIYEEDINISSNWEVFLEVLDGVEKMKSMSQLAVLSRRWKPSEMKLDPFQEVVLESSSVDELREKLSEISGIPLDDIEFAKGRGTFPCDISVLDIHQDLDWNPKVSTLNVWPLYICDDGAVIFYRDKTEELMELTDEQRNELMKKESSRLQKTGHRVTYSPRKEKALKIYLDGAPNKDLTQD
In short: as §1

USP48 = target: T3, USP48 (UniProt Q86UV5)
T3 sequence (whole entry): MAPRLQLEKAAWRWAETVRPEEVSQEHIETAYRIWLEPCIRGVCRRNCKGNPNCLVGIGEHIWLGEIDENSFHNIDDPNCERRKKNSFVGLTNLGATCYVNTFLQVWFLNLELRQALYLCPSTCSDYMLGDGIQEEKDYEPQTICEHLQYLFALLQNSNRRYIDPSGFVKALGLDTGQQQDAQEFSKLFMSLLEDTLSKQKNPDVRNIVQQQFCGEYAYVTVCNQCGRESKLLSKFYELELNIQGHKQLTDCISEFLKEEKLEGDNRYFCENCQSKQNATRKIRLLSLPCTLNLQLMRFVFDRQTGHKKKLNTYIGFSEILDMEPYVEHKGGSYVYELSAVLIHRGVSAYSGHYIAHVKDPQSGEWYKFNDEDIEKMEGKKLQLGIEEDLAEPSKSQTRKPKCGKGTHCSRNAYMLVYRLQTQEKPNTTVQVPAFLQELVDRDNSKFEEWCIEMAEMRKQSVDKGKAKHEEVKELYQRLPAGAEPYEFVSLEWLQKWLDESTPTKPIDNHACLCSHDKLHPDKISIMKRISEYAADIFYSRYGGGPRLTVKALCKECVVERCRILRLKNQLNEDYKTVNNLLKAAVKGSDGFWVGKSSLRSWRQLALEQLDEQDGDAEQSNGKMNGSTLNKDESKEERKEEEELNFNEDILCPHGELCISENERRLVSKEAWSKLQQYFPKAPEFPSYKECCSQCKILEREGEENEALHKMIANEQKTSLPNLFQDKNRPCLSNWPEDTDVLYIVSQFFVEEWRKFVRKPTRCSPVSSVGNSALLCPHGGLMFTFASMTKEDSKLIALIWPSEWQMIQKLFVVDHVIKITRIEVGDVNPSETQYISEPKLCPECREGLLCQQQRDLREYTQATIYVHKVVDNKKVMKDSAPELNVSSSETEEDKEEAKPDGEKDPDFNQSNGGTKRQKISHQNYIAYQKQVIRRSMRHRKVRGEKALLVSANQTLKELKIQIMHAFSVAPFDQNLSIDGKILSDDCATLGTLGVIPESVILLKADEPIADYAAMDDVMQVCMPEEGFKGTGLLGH
In short: as §1

USP5 = target: T4, USP5 (UniProt P45974)
T4 sequence (whole entry): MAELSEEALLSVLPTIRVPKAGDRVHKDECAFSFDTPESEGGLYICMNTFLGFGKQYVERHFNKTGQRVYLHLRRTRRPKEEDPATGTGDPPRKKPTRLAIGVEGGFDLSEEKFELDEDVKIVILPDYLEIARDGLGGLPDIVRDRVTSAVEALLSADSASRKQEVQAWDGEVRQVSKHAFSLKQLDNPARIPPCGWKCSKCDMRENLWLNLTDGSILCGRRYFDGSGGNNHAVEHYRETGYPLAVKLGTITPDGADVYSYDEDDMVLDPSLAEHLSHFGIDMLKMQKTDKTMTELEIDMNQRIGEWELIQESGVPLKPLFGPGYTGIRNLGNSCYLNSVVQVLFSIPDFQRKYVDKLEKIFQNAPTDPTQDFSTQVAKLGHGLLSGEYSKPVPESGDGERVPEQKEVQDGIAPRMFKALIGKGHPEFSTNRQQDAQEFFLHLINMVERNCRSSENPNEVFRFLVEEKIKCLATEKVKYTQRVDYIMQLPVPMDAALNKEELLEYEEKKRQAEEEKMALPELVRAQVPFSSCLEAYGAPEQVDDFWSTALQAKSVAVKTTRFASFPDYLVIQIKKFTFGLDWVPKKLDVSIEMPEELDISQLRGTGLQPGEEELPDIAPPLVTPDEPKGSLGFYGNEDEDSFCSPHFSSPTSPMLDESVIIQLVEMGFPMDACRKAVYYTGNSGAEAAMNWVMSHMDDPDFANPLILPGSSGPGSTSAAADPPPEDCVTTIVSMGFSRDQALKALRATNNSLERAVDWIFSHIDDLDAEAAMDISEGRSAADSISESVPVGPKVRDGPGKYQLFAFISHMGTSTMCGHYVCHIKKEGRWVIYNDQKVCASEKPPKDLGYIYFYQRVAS
In short: as §1

USP54 = USP54 (UniProt Q70EL1)
USP54, sequence (Q70EL1 whole entry): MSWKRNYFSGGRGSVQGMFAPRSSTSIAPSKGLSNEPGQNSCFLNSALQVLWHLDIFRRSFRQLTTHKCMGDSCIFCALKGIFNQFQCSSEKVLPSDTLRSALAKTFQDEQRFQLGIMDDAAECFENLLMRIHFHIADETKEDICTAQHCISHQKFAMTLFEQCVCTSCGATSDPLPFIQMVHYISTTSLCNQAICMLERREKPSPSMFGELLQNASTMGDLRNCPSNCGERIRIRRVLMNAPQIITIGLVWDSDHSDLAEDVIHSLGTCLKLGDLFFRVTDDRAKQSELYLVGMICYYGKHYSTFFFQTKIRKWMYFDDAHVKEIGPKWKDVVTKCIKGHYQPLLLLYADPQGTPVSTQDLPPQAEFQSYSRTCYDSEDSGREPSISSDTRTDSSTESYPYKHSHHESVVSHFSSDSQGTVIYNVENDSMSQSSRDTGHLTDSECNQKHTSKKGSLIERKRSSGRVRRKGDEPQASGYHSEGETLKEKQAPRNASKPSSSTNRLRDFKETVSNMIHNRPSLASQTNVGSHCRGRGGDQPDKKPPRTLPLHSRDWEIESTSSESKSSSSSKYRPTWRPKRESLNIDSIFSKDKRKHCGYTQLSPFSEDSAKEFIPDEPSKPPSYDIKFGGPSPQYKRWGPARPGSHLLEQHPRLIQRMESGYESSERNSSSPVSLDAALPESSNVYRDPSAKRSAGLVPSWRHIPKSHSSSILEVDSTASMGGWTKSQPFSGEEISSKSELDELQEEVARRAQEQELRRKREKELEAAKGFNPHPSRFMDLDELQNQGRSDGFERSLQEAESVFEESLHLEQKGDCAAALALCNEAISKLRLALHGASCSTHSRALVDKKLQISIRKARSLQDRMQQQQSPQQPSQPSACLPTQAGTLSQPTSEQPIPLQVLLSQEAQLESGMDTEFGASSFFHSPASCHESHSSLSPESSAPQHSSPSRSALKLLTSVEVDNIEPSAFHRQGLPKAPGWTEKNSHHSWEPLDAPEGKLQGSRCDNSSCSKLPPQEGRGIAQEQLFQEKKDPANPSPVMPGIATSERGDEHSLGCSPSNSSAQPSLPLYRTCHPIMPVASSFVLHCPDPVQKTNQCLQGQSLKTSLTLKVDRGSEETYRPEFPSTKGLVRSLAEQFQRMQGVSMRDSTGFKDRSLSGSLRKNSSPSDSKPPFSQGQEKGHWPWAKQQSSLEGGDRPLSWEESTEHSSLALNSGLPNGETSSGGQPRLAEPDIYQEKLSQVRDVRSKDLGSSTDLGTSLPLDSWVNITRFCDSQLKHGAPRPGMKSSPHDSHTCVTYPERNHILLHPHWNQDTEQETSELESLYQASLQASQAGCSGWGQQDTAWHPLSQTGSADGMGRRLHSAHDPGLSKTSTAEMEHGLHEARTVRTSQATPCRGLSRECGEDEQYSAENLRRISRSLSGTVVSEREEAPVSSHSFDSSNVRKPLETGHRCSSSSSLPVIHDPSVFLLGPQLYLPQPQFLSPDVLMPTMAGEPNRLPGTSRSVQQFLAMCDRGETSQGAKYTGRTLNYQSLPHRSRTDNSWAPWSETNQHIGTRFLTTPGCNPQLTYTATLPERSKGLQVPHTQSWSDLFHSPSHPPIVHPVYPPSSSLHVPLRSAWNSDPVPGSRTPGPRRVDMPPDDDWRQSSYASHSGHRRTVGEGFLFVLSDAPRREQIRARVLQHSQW
In short: as §1

USP7 = USP7 (UniProt Q93009)
In short: as §1

USP8 = target: T5, USP8 (UniProt P40818)
T5 sequence (whole entry): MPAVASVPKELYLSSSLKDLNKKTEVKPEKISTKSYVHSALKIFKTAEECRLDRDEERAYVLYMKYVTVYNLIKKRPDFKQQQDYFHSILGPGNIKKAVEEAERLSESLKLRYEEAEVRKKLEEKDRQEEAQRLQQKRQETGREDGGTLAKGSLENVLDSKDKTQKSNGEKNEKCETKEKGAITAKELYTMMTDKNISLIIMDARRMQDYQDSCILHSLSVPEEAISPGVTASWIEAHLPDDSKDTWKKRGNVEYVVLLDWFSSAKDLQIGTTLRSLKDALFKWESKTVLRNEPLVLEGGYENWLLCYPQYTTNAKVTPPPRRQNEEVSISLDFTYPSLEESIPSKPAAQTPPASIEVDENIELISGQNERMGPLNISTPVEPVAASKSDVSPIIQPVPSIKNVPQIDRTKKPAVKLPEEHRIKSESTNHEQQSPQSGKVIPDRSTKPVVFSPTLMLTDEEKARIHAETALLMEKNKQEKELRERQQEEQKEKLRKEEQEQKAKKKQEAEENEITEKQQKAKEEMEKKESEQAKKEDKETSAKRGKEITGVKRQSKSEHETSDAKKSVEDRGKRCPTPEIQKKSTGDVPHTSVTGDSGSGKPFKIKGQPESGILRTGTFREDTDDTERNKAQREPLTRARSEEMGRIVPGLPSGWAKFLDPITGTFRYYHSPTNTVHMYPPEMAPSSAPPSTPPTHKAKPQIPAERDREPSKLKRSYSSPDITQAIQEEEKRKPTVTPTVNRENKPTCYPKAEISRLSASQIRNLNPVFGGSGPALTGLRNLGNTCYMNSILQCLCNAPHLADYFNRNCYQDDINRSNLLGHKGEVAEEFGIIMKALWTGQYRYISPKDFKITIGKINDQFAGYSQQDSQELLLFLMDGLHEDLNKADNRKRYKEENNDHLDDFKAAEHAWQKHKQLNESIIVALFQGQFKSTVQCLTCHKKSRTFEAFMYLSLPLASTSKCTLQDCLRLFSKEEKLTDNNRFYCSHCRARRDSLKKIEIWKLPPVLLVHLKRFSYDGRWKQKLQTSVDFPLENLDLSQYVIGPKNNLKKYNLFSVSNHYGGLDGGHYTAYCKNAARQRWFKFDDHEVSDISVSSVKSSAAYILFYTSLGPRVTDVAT
In short: as §1

USP9X = USP9X (UniProt Q93008)
USP9X, sequence (Q93008 whole entry): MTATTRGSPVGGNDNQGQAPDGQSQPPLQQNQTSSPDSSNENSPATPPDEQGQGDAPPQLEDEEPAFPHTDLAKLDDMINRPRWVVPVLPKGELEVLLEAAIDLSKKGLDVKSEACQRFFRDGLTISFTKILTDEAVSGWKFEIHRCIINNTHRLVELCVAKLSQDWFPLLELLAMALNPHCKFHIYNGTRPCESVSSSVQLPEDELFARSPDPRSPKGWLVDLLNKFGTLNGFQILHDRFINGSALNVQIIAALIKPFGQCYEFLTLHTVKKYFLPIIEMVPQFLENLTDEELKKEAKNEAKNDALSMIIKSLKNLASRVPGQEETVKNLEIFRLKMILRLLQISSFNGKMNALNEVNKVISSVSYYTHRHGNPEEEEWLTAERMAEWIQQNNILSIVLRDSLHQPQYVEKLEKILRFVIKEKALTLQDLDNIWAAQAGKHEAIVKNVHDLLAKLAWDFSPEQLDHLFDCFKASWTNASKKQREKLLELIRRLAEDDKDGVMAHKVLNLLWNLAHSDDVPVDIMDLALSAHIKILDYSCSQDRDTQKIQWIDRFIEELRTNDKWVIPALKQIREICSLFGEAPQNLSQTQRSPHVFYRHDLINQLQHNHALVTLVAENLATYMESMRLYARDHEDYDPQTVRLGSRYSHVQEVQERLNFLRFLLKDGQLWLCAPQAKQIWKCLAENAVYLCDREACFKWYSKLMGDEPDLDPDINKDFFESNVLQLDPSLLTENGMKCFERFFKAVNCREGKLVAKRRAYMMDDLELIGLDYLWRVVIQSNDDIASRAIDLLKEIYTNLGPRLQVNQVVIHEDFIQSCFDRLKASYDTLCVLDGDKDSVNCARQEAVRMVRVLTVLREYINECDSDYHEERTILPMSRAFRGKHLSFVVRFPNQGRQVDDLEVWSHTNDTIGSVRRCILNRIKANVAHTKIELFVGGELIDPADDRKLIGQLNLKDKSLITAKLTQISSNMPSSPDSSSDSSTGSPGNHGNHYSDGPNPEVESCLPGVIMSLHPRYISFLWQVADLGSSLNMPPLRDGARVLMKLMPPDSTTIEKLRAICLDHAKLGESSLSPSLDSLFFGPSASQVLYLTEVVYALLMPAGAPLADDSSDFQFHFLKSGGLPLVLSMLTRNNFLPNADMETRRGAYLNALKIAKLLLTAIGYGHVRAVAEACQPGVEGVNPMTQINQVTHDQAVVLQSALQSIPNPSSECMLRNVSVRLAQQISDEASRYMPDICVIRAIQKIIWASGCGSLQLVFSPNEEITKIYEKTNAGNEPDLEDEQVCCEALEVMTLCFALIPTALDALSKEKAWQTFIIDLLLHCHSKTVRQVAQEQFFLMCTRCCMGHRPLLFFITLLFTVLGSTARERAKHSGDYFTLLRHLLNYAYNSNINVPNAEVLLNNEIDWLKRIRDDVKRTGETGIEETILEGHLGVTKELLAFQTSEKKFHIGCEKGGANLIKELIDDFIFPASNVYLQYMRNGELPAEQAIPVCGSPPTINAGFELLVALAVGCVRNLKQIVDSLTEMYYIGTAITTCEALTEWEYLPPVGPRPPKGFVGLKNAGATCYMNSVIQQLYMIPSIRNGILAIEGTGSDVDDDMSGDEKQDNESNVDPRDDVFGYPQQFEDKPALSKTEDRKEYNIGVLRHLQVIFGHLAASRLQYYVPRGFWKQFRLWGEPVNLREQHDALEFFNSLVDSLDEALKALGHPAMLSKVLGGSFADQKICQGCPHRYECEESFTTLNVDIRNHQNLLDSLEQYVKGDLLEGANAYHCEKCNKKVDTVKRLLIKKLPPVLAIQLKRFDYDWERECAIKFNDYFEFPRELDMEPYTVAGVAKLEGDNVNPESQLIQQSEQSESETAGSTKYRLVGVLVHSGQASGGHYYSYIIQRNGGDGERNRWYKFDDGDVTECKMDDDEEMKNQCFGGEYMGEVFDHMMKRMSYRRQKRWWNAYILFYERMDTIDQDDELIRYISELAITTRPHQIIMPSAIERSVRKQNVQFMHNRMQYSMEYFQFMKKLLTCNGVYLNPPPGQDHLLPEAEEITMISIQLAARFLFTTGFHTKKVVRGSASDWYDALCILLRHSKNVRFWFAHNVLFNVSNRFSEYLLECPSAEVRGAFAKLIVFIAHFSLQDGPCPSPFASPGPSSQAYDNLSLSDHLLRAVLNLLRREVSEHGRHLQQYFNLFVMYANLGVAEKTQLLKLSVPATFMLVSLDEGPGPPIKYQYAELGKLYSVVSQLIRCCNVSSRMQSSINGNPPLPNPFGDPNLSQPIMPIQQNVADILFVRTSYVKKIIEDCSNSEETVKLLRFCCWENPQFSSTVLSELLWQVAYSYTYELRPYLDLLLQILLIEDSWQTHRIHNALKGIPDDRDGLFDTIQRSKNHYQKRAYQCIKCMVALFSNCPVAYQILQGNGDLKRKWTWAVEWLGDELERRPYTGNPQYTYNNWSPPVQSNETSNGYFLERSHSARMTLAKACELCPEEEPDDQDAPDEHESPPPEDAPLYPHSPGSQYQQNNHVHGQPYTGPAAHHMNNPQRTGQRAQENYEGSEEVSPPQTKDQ
In short: as §1

UniProt O00487 = target: UniProt O00487
UniProt O00487, sequence (O00487 whole entry): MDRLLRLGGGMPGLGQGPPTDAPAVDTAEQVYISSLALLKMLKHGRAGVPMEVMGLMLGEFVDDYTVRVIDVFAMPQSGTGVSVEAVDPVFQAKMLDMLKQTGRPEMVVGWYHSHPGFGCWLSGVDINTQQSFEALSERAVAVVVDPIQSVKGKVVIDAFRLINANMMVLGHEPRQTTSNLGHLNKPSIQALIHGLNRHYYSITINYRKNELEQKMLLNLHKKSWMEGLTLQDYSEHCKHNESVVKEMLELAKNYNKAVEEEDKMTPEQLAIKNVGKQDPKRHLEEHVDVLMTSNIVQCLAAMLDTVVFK
In short: as §1

Measured: log2 ratio of Biotin-Ahx-Ub-VS probe labelling

CC(=O)Nc1ccc(NC(=O)CCl)cc1
inactive: USP42 0.329 | USP46 -0.0429 | USP47 -0.31 | USP48 -0.256 | USP5 -0.0185 | USP54 0.408 | USP7 -0.267 | USP8 -0.236 | USP9X -0.118 | UniProt O00487 -0.167

— the supplement of paper PMC11732987, “Enantioselective OTUD7B fragment discovery through chemoproteomics screening and high-throughput optimisation” (Communications Chemistry, 2025)
